Data from PubChem BioAssay (NCATS).
Records with an inconclusive call do not appear. Where a call stands in place of a potency, no number is given. Activity calls are given as the source filed them. Unless noted, calls follow the shape of the dose curve; as a rule, active = well fitted curve in the direction sought with a large enough effect; inconclusive = small, poorly fitted or top-dose-only effect, or another doubt; inactive = no such curve, though single readings can be large; an effect the other way counts as inactive or inconclusive.

Tests used:
[1] = Cytotoxicity counterscreen for NFkB agonists and antagonists (AID 624476);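 also: cells exposed to compound for 48 hours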
[2] = qHTS Assay for Identification of Small Molecule Agonists for NFkB Signaling Pathway. (AID 624478)
How it was run: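 Activators were sought in reporter cells stimulated at the TNF alpha EC50 (10 pM final). Compound and cytokine were co-incubated 5 hours at 37 C before beta-lactamase substrate detection by dual-emission fluorescence.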

[3] = Cell Proliferation Assay against the TMD8 Cell Line (AID 651645); conditions: TMD8 DLBCL cell line proliferation/viability; at 46.1 µM (top of the series) unless noted;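 also: cells exposed to compound for 48 h before reading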
How it was run: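 Luminescent ATP read-out (CellTiter-Glo, 15 min RT) after 48 h compound exposure of log-growing TMD8 cells at 37C; percent activity scaled between DMSO as 100% and 9.2 uM bortezomib final as 0%.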

[4] = Cell Proliferation Assay against the HBL1 Cell Line (AID 651646); conditions: HBL1 DLBCL cells; at 46.1 µM (top of the series) unless noted;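 also: cells exposed to compound for 48 h before reading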
How it was run: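 After a 48 h incubation of 500 HBL1 cells/well in phenol red-free RPMI plus 5% FBS, relative luciferase units from CellTiter-Glo gave percent activity against DMSO and 9.2 uM bortezomib (final) controls.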

[5] = qHTS Assay for Identification of Small Molecule Antagonists for NFkB Signaling Pathway. (AID 624479; calls by dose curve;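 also: pathway stimulated with TNF alpha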; also: potency is read from the fitted curve at half-maximal effect)
[6] = Cell Proliferation Assay against the TMD8 Cell Line (Caspase readout at 8 hrs) (AID 651713)
How it was run: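 Caspase 3/7 activation in ABC DLBCL TMD8 cells is measured by luminescence after an 8 h compound exposure at 37C. Relative light units are scaled between DMSO (0%) and 9.2 uM final bortezomib (100%).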

[7] = Cell Proliferation Assay against the TMD8 Cell Line (Caspase readout at 16 hrs) (AID 651712)
How it was run: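 16 h, 37 °C, TMD8 (500 cells/well), RPMI/5% FBS no phenol red; Caspase-Glo 3/7, 15 min RT, luminescence; %act: DMSO 0, bortezomib 9.2 uM final 100.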

[8] = qHTS assay for small molecule agonists of the antioxidant response element (ARE) signaling pathway (AID 651741; active = well fitted activation curve with a large enough effect in the signal ratio; the % refers to the signal ratio; also: potency is read from the fitted curve at half-maximal effect)
How it was run: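 Reporter: beta-lactamase under ARE, stably in HepG2. Exposure: 16 h, 37 C, compounds delivered in DMSO by pin tool after 5 h cell preincubation. Readout: FRET substrate fluorescence after 2 h at RT.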

| SMILES | Potency [1] | outcome [2] | viability (% of control) [3] [%] | viability, percent of control [4] [%] | Potency [5] | Potency [6] | Potency [7] | Potency [8] |
| --- | --- | --- | --- | --- | --- | --- | --- | --- |
| Cc1ccc(NC(=O)c2cccc(C(C)(C)C#N)c2)cc1Nc1ccc2ncn(C)c(=O)c2c1 | inactive | inactive | 11.7 | 41.4 | – | – | – | – |
| O=S(=O)(N=Cc1c(O)ccc2ccccc12)c1cccs1 | inactive | inactive | 49.7 | 72.6 | inactive | inactive | – | – |
| CN(C)C(=O)c1ccc(S(=O)(=O)c2ccc(NC(=O)[C@@](C)(O)C(F)(F)F)c(Cl)c2)cc1 | – | inactive | 73 | 86.5 | inactive | inactive | inactive | – |
| COc1ccccc1-c1cccc(-c2c(O)c3cc(C#N)c(Cl)cc3[nH]c2=O)c1 | inactive | inactive | 86.6 | 80.1 | – | inactive | inactive | – |
| Cc1cc([C@@H](C)Nc2ccccc2C(=O)O)c2nc(N3CCOCC3)cc(=O)n2c1 | – | inactive | 14.9 | 45.6 | inactive | inactive | – | – |
| O=C(OCC#CCSc1nnc(-c2ccc3ccccc3c2)o1)c1cc2ccccc2s1 | inactive | – | 90 | 86.3 | inactive | inactive | inactive | – |
| CNC(=O)c1ccc(N2C(=S)N(c3ccc(C#N)c(C(F)(F)F)c3)C(=O)C2(C)C)cc1F | inactive | inactive | 78.7 | 83.2 | – | inactive | – | – |
| Cc1c(C)c2c(c(C)c1O)CCC(C)(COc1ccc(CC3SC(=O)NC3=O)cc1)O2 (stereo unspecified) | – | inactive | 71.7 | 81.5 | – | inactive | – | 21.7 µM (active) |
| CS(=O)(=O)Oc1ccc2c(NC(N)=O)c(C(=O)c3ccc(Cl)cc3Cl)oc2c1 | inactive | inactive | 84.9 | 78.9 | – | inactive | – | – |
| C#Cc1cccc(Nc2ncnc3cc(OCCOC)c(OCCOC)cc23)c1 | – | inactive | 58 | 74.6 | – | inactive | inactive | – |
| COc1cc(Nc2ncc3c(n2)-c2ccc(Cl)cc2C(c2c(F)cccc2OC)=NC3)ccc1C(=O)O | – | inactive | 31.4 | 53 | inactive | inactive | – | – |
| COc1ccc(COc2cc3oc(=O)c4cc(C(C)O)ccc4c3cc2OC)cc1 (stereo unspecified) | – | – | 57.4 | 45.7 | inactive | – | inactive | – |
| CCOc1ccn(-c2ccc(F)cc2)c(=O)c1C(=O)Nc1ccc(Oc2ccnc(N)c2Cl)c(F)c1 | – | inactive | 53.5 | 68.6 | 16.8 µM (active) | – | – | – |
